The nature of assay [1]: qHTS assay to identify small molecule agonists of the vitamin D receptor (VDR) signaling pathway - cell viability counter screen (AID 743224). Also: series mostly up to about 63 µM; nearly all actives have a fitted effect of over 50% in size. The procedure, abridged:
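Plated VDR-bla cells (4 h, 37C) received compound, incubated 16 h, then LiveBLAzer substrate 2 h RT; CellTiter-Glo added afterwards, luminescence read at 30 min.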

Assay [2] is described as follows: qHTS assay to identify small molecule antagonists of the vitamin D receptor (VDR) signaling pathway - cell viability counter screen (AID 743225). Also: nearly all actives have a fitted effect of over 50% in size. The essentials:
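Same-well multiplex: following 16 h treatment of HEK 293T cells carrying a UAS-driven beta-lactamase reporter with compound and agonist (3 nM final), and a 2 h FRET substrate step, CellTiter-Glo was added and luminescence read after 30 min.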

Assay [3] in a line: qHTS assay to identify small molecule agonists of the NFkB signaling pathway (AID 1159509; active = well fitted curve in the direction sought with a large enough effect in the signal ratio in the repeat runs, not every such curve was filed as active; the % refers to the signal ratio; also: series mostly up to about 61 µM). The essentials: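 NFkB-bla ME-180 cells carry a beta-lactamase reporter under an NF-kB response element. They were plated overnight, then exposed to compounds for 5 h at 37 C. Read-out is LiveBLAzer FRET after 1.5 hr at room temperature (405 nm excitation; 460/530 nm emission).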
A short description of assay [4]: qHTS assay to identify small molecule agonists of the NFkB signaling pathway - cell viability counter screen (AID 1159515; calls by dose curve; also: series mostly up to about 61 µM; nearly all actives have a fitted effect of over 55% in size). The procedure, abridged:
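Using the same wells as the NFkB reporter read, ME-180 NFkB-bla cells given compounds for 5 hr were assessed for viability via CellTiter-Glo, with luminescence taken after a 30 min room-temperature incubation.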
(In general: Quantitative high-throughput screening tests each substance at several concentrations.)

Assay [5] can be described thus: qHTS assay to identify small molecule antagonists of the retinoid-related orphan receptor gamma (ROR-gamma) signaling pathway - cell viability counter screen (AID 1159520). Also: nearly all actives have a fitted effect of over 50% in size. The procedure, abridged:
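Cytotoxicity was read from cellular ATP (CellTiter-Glo luminescence) after 16 hr at 37 C with 1 uM doxycycline induction. The inducer was added 2 hr after compound transfer to Tet-on ROR gamma CHO cells.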

Assay [6] concerns the target Nuclear receptor ROR-gamma (Homo sapiens) (UniProt P51449). In words: qHTS assay to identify small molecule antagonists of the retinoid-related orphan receptor gamma (ROR-gamma) signaling pathway (AID 1159521; also: nearly all actives have a fitted effect of over 50% in size; also: potency is read from the fitted curve at half-maximal effect). The procedure, abridged:
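Inducible-expression reporter assay: doxycycline (1 uM final) switched on RORγ in CHO cells bearing a ROR response element-luciferase construct, with test compounds present from 2 h beforehand. Decreased luminescence after 16 h defined antagonist activity.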

Assay [7] is described as follows: qHTS assay to identify small molecule agonists of the AP-1 signaling pathway - cell viability counter screen (AID 1159525; calls by dose curve; also: nearly all actives have a fitted effect of over 55% in size). The procedure, abridged:
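Luminescent ATP readout (Cell Titer Glo, 30 min RT), normalised to DMSO and tetra n-octyl ammonium bromide controls. Cells were ME-180 AP-1-bla in 0.5% dialyzed FBS Opti-MEM, with a 5 h, 37 °C compound exposure.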

The nature of assay [8]: qHTS assay to identify small molecule agonists of the AP-1 signaling pathway (AID 1159526; calls by dose curve).
In assay [9] the target is Retinoic acid receptor RXR-alpha (Homo sapiens) (UniProt P19793). In words: qHTS assay to identify small molecule agonists of the RXR signaling pathway (AID 1159527; calls by dose curve; also: nearly all actives have a fitted effect of over 35% in size). The essentials: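 Compounds in DMSO were added to RXR-alpha-UAS-bla HEK 293T cells kept in 2% charcoal-stripped serum, and incubated 16 hr at 37 C with 5% CO2. Reporter signal came from a 2 hr B/G FRET substrate step.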

Assay [10] in a line: qHTS assay to identify small molecule agonists of the RXR signaling pathway - cell viability counter screen (AID 1159529). The procedure, abridged: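 Counter screen: CellTiter-Glo luminescence. Cells: RXR-alpha-UAS-bla HEK 293T. Medium: 2% charcoal-stripped FBS. Treatment: 16 h, 37 C. Reagent incubation: 30 min, RT.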
Assay [11] is described as follows: qHTS assay to identify small molecule antagonists of the retinoid acid receptor (RAR) signaling pathway - cell viability counter screen (AID 1159551). Also: nearly all actives have a fitted effect of over 35% in size. The procedure, abridged: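 Retinol-stimulated (1 uM final) C3RL4 cells, compound 6 h, 37 C; readout CellTiter-Glo luminescence (ATP) after 30 min RT incubation.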
Assay [12] is described as follows: qHTS assay to identify small molecule agonists of the retinoic acid receptor (RAR) signaling pathway (AID 1159553). The procedure, abridged: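 Reporter readout comes from luciferase under RARE control in C3RL4 cells; compound exposure lasts 6 hr at 37 C in 5% CO2, and luminescence is recorded following a 30 min room-temperature incubation with reagent.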
The nature of assay [13]: qHTS assay to identify small molecule agonists of the endoplasmic reticulum stress response signaling pathway (AID 1159516; active = well fitted activation curve with a large enough effect in the signal ratio in the repeat runs, not every such curve was filed as active; the % refers to the signal ratio). The procedure, abridged: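 An ESRE-bla HeLa cell assay: compounds were pin-transferred from DMSO onto overnight-plated cells and left 5 hr at 37 C. Substrate was then loaded for 2 hr at room temperature before reading fluorescence at 460 nm and 530 nm.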

A short description of assay [14]: qHTS assay to identify small molecule antagonists of the retinoic acid receptor (RAR) signaling pathway (AID 1159552; also: nearly all actives have a fitted effect of over 50% in size). The procedure, abridged: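 Antagonism of retinol-induced RARE reporter activity was measured in C3RL4 cells. Exposure to compounds and 1 uM final retinol lasted 6 hr at 37 C, with luminescence as endpoint.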
The nature of assay [15]: qHTS assay to identify small molecule agonists of the endoplasmic reticulum stress response signaling pathway - cell viability counter screen (AID 1159517; calls by dose curve). The procedure, abridged: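 HeLa cells carrying an ESRE-driven beta-lactamase reporter receive compound for 5 hr at 37 C. Cell viability is then gauged with CellTiter-Glo by luminescence, 30 min at room temperature.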

Assay [16] is described as follows: qHTS assay to identify small molecule antagonists of the estrogen related receptor (ERR) signaling pathway - cell viability counter screen (AID 1224818).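 Also: series mostly up to about 46 µM; viability measured after 17.5 h of compound exposure.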 The procedure, abridged:
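After a 6 h pre-incubation, ERR cells were dosed by pin tool with compounds, positive/negative controls or DMSO alone. Following 17.5 h at 37 C and 30 min with CellTiter-Fluor, fluorescence was recorded.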

The nature of assay [17]: qHTS assay to identify small molecule antagonists of the estrogen related receptor signaling pathway with the pleiotropic PPARgamma coactivator (PGC) cell viability counter screen (AID 1224822;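 also: series mostly up to about 46 µM; viability read after 17.5 h compound exposure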). The procedure, abridged:
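PGC/ERR cells were plated at 2,000 per well and allowed 6 h to settle before compound addition. Following 17.5 h at 37 C, CellTiter-Fluor reagent was added and fluorescence was read 30 min later.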

Values joined by “and” are separate entries in the source; they are usually repeats but may differ in a detail not shown here. Equal values may be shown once. Inconclusive results are not listed. Active and inactive are the calls of the source. Unless noted, calls follow the shape of the dose curve; as a rule, active = well fitted curve in the direction sought with a large enough effect in the repeat runs; inconclusive = weak or mixed curves; inactive = no such curve, though single readings can be large; an effect the other way counts as inactive or inconclusive.

Chain of Retinoic acid receptor RXR-alpha (Homo sapiens) (P19793 whole entry, looked up): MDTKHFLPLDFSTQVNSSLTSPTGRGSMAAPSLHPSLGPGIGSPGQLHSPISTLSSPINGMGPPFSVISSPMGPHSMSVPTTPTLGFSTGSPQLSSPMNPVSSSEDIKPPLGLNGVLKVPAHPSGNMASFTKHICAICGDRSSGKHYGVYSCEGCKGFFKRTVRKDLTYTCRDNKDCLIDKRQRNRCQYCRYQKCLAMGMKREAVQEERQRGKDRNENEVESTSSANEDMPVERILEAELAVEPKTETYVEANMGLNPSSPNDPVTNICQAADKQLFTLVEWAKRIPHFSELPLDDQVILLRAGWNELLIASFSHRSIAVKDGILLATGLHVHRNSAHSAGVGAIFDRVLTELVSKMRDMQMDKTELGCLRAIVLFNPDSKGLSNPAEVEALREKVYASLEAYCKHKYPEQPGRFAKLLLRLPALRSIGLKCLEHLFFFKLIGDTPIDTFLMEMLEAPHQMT

For the molecule `CC1(C)NC(=O)NC1=O`, the outcome in assay [1], in assay [2], in assay [3], in assay [4], in [5] and in assay [7] was inactive. Also, the molecule was called inactive in [10] and in assay [11]. Also, the Potency result in assay [6], in assay [8], in assay [9] and in [12] was “inactive” throughout.
For `CCCCCCCCCCO`, the molecule was called inactive in assay [1], in assay [2], in [3], in [4], in [13] and in assay [5]. Besides, the molecule was classed as inactive in assay [7], in assay [11] and in assay [14]. In addition, the Potency entry in assay [6], in assay [8], in [9] and in assay [12] was “inactive” throughout.
Consider `O=S(=O)(O)c1ccccc1`, for which the molecule was called inactive in assay [1], in [2], in assay [3], in assay [4], in assay [13] and in assay [5]. The outcome in assay [7], in assay [11] and in assay [14] was inactive. The Potency entry in assay [6], in assay [8], in [9] and in [12] was “inactive” throughout.
With `C=C(C)CNCC`, the outcome in assay [1], in assay [2], in assay [3], in assay [4], in assay [13] and in assay [5] was inactive. Besides, the result in assay [7] and in [11] was inactive. The Potency result in assay [6], in assay [8], in assay [9] and in [12] was “inactive” throughout.
On to `CC(C)OC(=O)COc1ccc(Cl)cc1Cl`, for which the result in [1], in [2], in [3], in assay [13], in [5] and in [7] was inactive. The molecule was classed as inactive in [10], in assay [11] and in [14]. The Potency entry in [15], in assay [6], in [8], in assay [9] and in [12] was “inactive” throughout.
As to `COCCCN`, the call in assay [1], in assay [2], in assay [3], in assay [4], in assay [5] and in assay [7] was inactive. For the same molecule, the call in assay [10] and in assay [11] was inactive. Moreover, the Potency entry in assay [15], in assay [6], in [8] and in assay [9] was “inactive” in each case.
With `CCCOC(=O)c1ccccc1`, the call in assay [1], in [2], in [3], in [4], in [5] and in assay [7] was inactive. Moreover, the outcome in assay [10] and in assay [11] was inactive. The Potency result in assay [15], in assay [6], in [8] and in [9] was “inactive” in each case.
For `O=C1C(c2[nH]c3ccccc3c2O)=Nc2ccccc21`, the result in assay [1], in assay [2], in assay [3], in [4], in assay [5] and in [7] was inactive. The molecule was classed as inactive in [10], in assay [11] and in assay [14]. The Potency result in assay [15], in assay [6], in assay [8], in assay [9] and in assay [12] was “inactive” each time.
Turning to `CCCCCCCCCCCCCCCC(=O)OC(C)C`, the outcome in assay [1], in [2], in assay [3], in assay [4], in assay [5] and in assay [7] was inactive. Moreover, the outcome in assay [10], in assay [11] and in assay [14] was inactive. Also, the Potency result in assay [15], in assay [6], in assay [8], in assay [9] and in assay [12] was “inactive” in each case.
Turning to `CN(C)c1ccc(Cc2ccc(N(C)C)cc2)cc1`, the outcome in [1], in [2], in assay [3], in [4], in assay [5] and in assay [7] was inactive. The call in assay [10], in [11] and in [14] was inactive. The Potency result in [15], in [6], in assay [8], in assay [9] and in assay [12] was “inactive” each time.
`N#Cc1ccccc1`: the molecule was classed as inactive in assay [1], in assay [2], in [3], in assay [4], in [5] and in [7]. The molecule was classed as inactive in [11]. Further, the Potency entry in assay [6], in assay [8] and in assay [9] was “inactive” in each case.
As to `CN(C)c1ccc(O)c2c1C[C@H]1C[C@H]3[C@H](N(C)C)C(=O)C(C(N)=O)=C(O)[C@@]3(O)C(=O)C1=C2O`, the outcome in assay [1], in assay [2], in assay [3], in [4], in [13] and in [5] was inactive. Besides, the molecule was called inactive in [7] and in assay [11]. Also, the Potency in assay [6] is 21.7 µM (active) and 26.6 µM (active). Further, the Potency result in assay [8] and in [9] was “inactive” throughout.
Regarding `O=C(O)c1ccc(C(=O)O)c(C(=O)O)c1`, the result in assay [1], in [2], in assay [3], in assay [4], in [5] and in assay [7] was inactive. Besides, the molecule was called inactive in assay [10], in [11] and in assay [14]. In addition, the Potency entry in assay [6], in [8], in [9] and in assay [12] was “inactive” throughout.
As for `C=CC(C)CCCC(C)(C)O` (centres undefined), the molecule was called inactive in assay [1], in assay [2], in assay [3], in assay [4], in assay [5] and in assay [7]. Also, the call in [10], in [11] and in assay [14] was inactive. The Potency entry in assay [15], in assay [6], in assay [8], in [9] and in assay [12] was “inactive” throughout.
As to `OCc1cccc(Oc2ccccc2)c1`, the outcome in [1], in assay [2], in assay [3], in assay [4], in assay [5] and in assay [7] was inactive. Besides, in [11], the molecule was called inactive. Moreover, the Potency entry in assay [15], in [6], in assay [8], in assay [9] and in assay [12] was “inactive” in each case.
For the molecule `CCOC(=O)n1ccn(C)c1=S`, the call in assay [1], in assay [2], in assay [3], in [4], in [5] and in [7] was inactive. Moreover, the result in assay [10] and in assay [11] was inactive. Further, the Potency entry in assay [15], in [6], in assay [8], in assay [9] and in [12] was “inactive” each time.
`CN1C(=O)CC[C@H]1c1cccnc1`: the molecule was classed as inactive in assay [1], in assay [2], in [3], in [4], in assay [5] and in [7]. In addition, the molecule was classed as inactive in assay [11], in assay [16] and in assay [17]. Further, the Potency result in assay [15], in assay [6], in assay [8] and in assay [9] was “inactive” throughout.
Consider `COc1ccc(CCC(C)=O)cc1`, for which the result in assay [1], in [2], in assay [3], in assay [4], in [13] and in [5] was inactive. In addition, the result in assay [7], in [11] and in [14] was inactive. The Potency entry in assay [6], in assay [8], in assay [9] and in assay [12] was “inactive” throughout.
